tim23-1 inh = growth inhibitors of tim23-1 mutant yeast, primary screen, luminescence, uHTS; inhibition, % at 20 µM; AID 463212, 2010; 330,000 compounds, 1.3% hits; S. cerevisiae tim23-1 growth, BacTiter-Glo luminescence, 24 h;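 active means growth inhibition of the mutant yeast at or above 50%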;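 further: temperature-sensitive mutant grown at 25 °C; plate controls were DMSO-treated mutant yeast for no effect and medium wells lacking yeast for full effect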
tim10-1 inh = growth inhibitors of tim10-1 mutant yeast, primary screen, luminescence, uHTS; S. cerevisiae tim10-1 ts strain growth, BacTiter-Glo, 24 h; 330,000 compounds, 2.2% hits; inhibition, % at 20 µM;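 active means inhibition of at least 40%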;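 further: mutant grown at 25 °C; 0% = DMSO wells with yeast and 100% = wells holding no yeast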
SKKanGAS inh = S. pyogenes SKKanGAS growth inhibitors in kanamycin, primary screen, streptokinase expression inhibitor project, SKKanGAS strain, BacTiter-Glo luminescence. AID 1662, 2009. 6 h. 300,000 compounds, 1.3% hits. inhibition, % at 7.5 µM;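 active means mean replicate score, as percent of positive control median, at least 50; inconclusive means mean below 50 but one replicate at or above 50; inactive means mean and every replicate below 50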;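 further: strain carries kanamycin resistance gene driven by streptokinase promoter and grows in 40 µg/ml kanamycin; loss of luminescence reflects streptokinase promoter inhibition or plain growth inhibition; 0% = median of DMSO wells and 100% = positive control at its reference dose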
TIM10 inh = growth inhibitors of isogenic TIM10 control yeast, primary screen, counter-screen for tim10-1 yeast inhibitor project, luminescence, uHTS. 330,000 compounds, 1.4% hits. S. cerevisiae TIM10 strain growth, BacTiter-Glo luminescence, 24 h. inhibition, % at 10 µM;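 active means inhibition of 40% or more at the single tested concentration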;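 further: wild-type TIM10 isogenic control strain grown at permissive 25 °C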
PfHsp90 set2 = growth inhibition of PfHsp90-expressing yeast, primary screen, antimalarial PfHsp90 inhibitor project, S. cerevisiae, BacTiter-Glo luminescence, single point, set 2; inhibition, % at 9.4 µM; AID 504621, 2011; 310,000 compounds, 0.32% hits; BacTiter-Glo ATP, 48 h; yeast lacking PDR1 and PDR3 efflux regulators;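 active means every replicate shows inhibition above about 80%, whatever the replicate mean, limit read from the data; inconclusive means mean inhibition reaches the set limit but some replicate falls short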;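 further: 0% = DMSO neutral controls and 100% = 20 µM radicicol positive controls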
NALP1 yeast inh = NALP1 inflammasome inhibitors in reconstituted yeast, colorimetric, S. cerevisiae, triplicate retest | S. cerevisiae NALP1/ASC/caspase-1 growth, X-gal OD620, 72 h | inhibition, % at 10 µM | 280,000 compounds, 0.61% hits; in the data active means inhibition mostly above about 24%, no sharp cut-off; inactive means mostly below about 32%
* = called active by the depositor; ? = inconclusive; / = not tested or not shown. The list is not random: actives were taken first. Their share in the collection is about 4.8%.

SMILES	tim23-1 inh	tim10-1 inh	SKKanGAS inh	TIM10 inh	PfHsp90 set2	NALP1 yeast inh
CC(/C=C1\SC(=S)N(NC(=O)c2ccc(C)cc2)C1=O)=C\c1ccccc1	2	9	5	11	/	0
Cc1ccc(Nc2nc3ccccc3[nH]2)nc1	-78	14	66*	4	/	26
CCCC(=O)Nc1nc(C)c(-c2csc(Nc3ccc(Cl)cc3)n2)s1	48	39	25	27	-5	-9
O=C(Nc1cccc(C(F)(F)F)c1)c1cccnc1	9	26	/	5	/	/
Fc1ccc(-c2cc3nc4c(c(N5CCOCC5)n3n2)CCCC4)cc1	43	32	-1	10	-23	18
Cc1c(Cl)cnn1CC(=O)NC1C(=O)N2C(C(=O)O)=C(CSc3nnnn3C)CSC12 (stereo not drawn)	4	0	120*	18	-3	-10
CCN1C(=O)/C(=C/N(C)c2ccccc2)OC1=S	6	9	4	-19	10	26
COc1cc(OC)c(-c2nnc3n(CCc4ccccc4)c(=O)c4ccccc4n23)cc1OC	0	-2	5	12	/	27
Cc1nc(N)sc1N=Nc1ccc(F)cc1	36	19	81*	20	4	32
CC(NCC(O)COC1CCC(C(C)(C)C)CC1)c1ccccc1 (stereo not drawn)	-154	-8	-13	-82	-15	25*
Cn1c(SCC(=O)OCc2ccccc2)nnc1-c1ccco1	20	17	-18	0	-13	44*
Oc1c(C(Nc2nccs2)c2ccc(C(F)(F)F)cc2)ccc2cccnc12 (stereo not drawn)	/	/	91*	/	102*	-14
O=C(Nc1ccc(Cl)cn1)c1ccccc1[N+](=O)[O-]	-10	-2	-10	18	-7	5
O=[N+]([O-])c1ccc(O)c(/C=N/Nc2nc3ccccc3[nH]2)c1	7	10	71*	13	20	12
COc1ccc(/C=C2\Sc3ccc(C(=O)N4CCCC4)cc3N(C)C2=O)cc1OC	16	20	100*	-2	-50	22
COc1ccc(C(=O)O/N=C(\N)Cc2cccs2)cc1OC	33	26	-3	37	3	6
O=C(Nc1nc2c(F)cc(F)cc2s1)c1ccccn1	-26	25	72*	21	-25	10
O=C(Cc1ccc(Br)cc1)Nc1nc2ccccc2[nH]1	-7	2	57*	-9	-5	-6
Nc1cccnc1Oc1ccc(F)cc1F	-7	-20	-2	-2	1	2
O=C(Nc1nc2n(n1)C(c1ccc(Cl)cc1)CC(c1ccc(Cl)cc1)N2)c1ccco1 (stereo not drawn)	18	20	55*	22	/	31
CC(C)NC(=O)CC(c1ccccc1)c1cc(Br)ccc1O (stereo not drawn)	12	23	7	13	-10	40*
CCCc1nc2ccc(NC(=O)c3cccs3)cc2c(=O)n1Cc1ccc(Cl)cc1	13	-8	31	21	-11	-2
CCOc1cc(CNCCO)cc(Br)c1OCc1ccccc1Cl	3	6	-1	13	13	32*
CCc1cc(=O)oc2cc(OC(C)=O)cc(OC(C)=O)c12	-3	9	-17	-3	2	27*
COc1ccc(-c2cc3onc(-c4c(Cl)cccc4Cl)c3c(=O)n2C)cc1	37	26	/	24	-27	/
SMILES	tim23-1 inh	tim10-1 inh	SKKanGAS inh	TIM10 inh	PfHsp90 set2	NALP1 yeast inh
COc1cccc(OC)c1C(=O)Nc1cc(C)nn1-c1nc2ccccc2[nH]1	34	17	51*	19	4	7
O=C(NCc1ccco1)c1ccc(Oc2ccccc2)cc1	22	24	-23	12	-3	40*
C=CCNc1nc(-c2ccccc2)nc(-n2ccnc2)n1	27	20	8	35	-33	2
O=C(c1cc(COc2c(F)cccc2F)on1)N1CCN(C2CCCCC2)C(=O)C1	24	22	-1	-8	-7	12
CCC(C)C(=O)Nc1c2c(nc3c1CCC3)CCCC2 (stereo not drawn)	-2	10	-1	-28	-3	7
O=S(=O)(Nc1c(S(=O)(=O)c2ccccc2)c2nc3ccccc3nc2n1C1CCCCC1)c1ccccc1	/	/	91*	/	-55	5
O=C1/C(=C\c2cc([N+](=O)[O-])ccc2O)SC(=S)N1Cc1ccc(Cl)cc1	/	/	96*	/	12	5
CCC1(CC)C(=O)NC(=S)N=C1N	/	/	/	/	-18	/
NC(=O)CSc1nnc(-c2ccccn2)n1Cc1ccco1	0	9	-7	5	1	25
CCOc1ccc(CNC(=O)CCC(=O)N2Cc3cccc(OC)c3Oc3ncccc32)cc1	15	19	0	14	0	22
O=[N+]([O-])c1ccc(O)c(-c2cc(C(F)(F)F)nc(-c3ccccc3)n2)c1	1	10	94*	21	14	11
COc1ccc(-n2cnnc2SCC(=O)NC2CCCc3ccccc32)cc1 (stereo not drawn)	26	8	-12	15	12	25
COc1ccc(Oc2nc(-c3ccccn3)ncc2OC)cc1	-24	18	54*	-13	4	14
Cc1c(C(=O)NCCSCc2cccc(C(F)(F)F)c2)cnn1-c1ccc(Cl)cc1	44	4	14	4	84*	23
COCCCN1CCN(C2Cc3ccccc3Sc3ccc(Cl)cc32)CC1 (stereo not drawn)	-12	-4	5	11	-1	54*
C=CCn1c(SCC(=O)NC2CCCCC2)nnc1-c1cccnc1	-7	1	-6	3	2	24
CCc1ccc(NC(=O)COC(=O)CN2C(=O)COc3ccccc32)cc1	9	18	-2	-5	-23	41*
CC(=O)N1CCc2cc(S(=O)(=O)CCC(=O)NCCc3ccc(C)cc3)ccc21	-11	-17	5	-3	-14	10
COc1ccccc1N1CCN(CCCN2C(=O)C3CCCN3C2=O)CC1 (stereo not drawn)	/	/	/	/	-16	/
